CYP2C19 activ: cytochrome P450 2C19 (human) activation; 96,000 tested, under 10 active; P33261; activation factor at 5 µM; recombinant CYP2C19, luciferin-H EGE luminescence; stronger effect = higher value; 0 = fully inhibited enzyme, 1 = untreated enzyme; AID 1025;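 active means activation factor of at least 2 at 5 µM in the primary screen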;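 further: 0 = wells with 2.5 mM tranylcypromine and 1 = vehicle-only wells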
Target sequence (P33261 whole entry, looked up): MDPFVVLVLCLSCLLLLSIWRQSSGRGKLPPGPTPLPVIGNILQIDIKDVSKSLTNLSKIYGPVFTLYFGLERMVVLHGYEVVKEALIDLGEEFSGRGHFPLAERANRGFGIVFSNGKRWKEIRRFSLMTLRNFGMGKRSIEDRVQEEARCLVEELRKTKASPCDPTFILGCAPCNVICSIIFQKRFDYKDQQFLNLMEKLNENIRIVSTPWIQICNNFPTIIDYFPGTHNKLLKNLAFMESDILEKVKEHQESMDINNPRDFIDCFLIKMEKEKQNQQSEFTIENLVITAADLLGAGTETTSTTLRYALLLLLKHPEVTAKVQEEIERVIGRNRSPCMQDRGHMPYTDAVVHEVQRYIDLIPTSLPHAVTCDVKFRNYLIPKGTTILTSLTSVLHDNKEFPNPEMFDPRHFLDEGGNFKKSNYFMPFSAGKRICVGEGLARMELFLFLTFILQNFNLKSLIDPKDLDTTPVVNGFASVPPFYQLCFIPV
CYP2C9 inh: blocks human cytochrome P450 2C9; CYP2C9 Supersomes, luciferin-H conversion, luminescence; inhibition, % at 5 µM; hit rate 20% among 96,000; AID 777;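 active means blocking of liver enzyme CYP2C9 beyond about 50% at 5 µM, limit read from the data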
CYP2C19 inh: human CYP2C19 inhibition. hit rate 21% among 96,000. CYP2C19 Supersomes, luciferin-H EGE luminescence, 30 min. AID 778. inhibition, % at 5 µM;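 active means CYP2C19 inhibition above a set limit at 5 µM in the primary screen, cut at about 50% in these data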;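 further: plate controls were negative control wells for no effect and 2.5 mM tranylcypromine positive control for full effect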
CYP2C9 activ: increases human cytochrome P450 2C9 activity | AID 1024 | recombinant CYP2C9, luciferin-H conversion, luminescence; stronger effect = higher value; factor 1 = untreated enzyme, 0 = blocked | P11712 | hit rate 1.4% among 96,000 | activation factor at 5 µM;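 active means activation factor of 2 or more for CYP2C9 at a 5 µM dose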;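 further: 0 = sulfaphenazole-blocked wells and 1 = vehicle-only wells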
Measles CPE: protection of cells from measles virus. Measles virus-infected cells, CPE protection, absorbance. protection (pct of control), % at 4 µM. hit rate 1.5% among 140,000. AID 841; in the data active means protection mostly above about 24%, no sharp cut-off; inactive means mostly below about 26%
* = called active by the depositor; / = no result shown. Shown are actives, neighbours in structure and some others; about 22% of the full set was active somewhere.

SMILES | CYP2C19 activ | CYP2C9 inh | CYP2C19 inh | CYP2C9 activ | Measles CPE
c1ccc(OCc2nc(-c3ccccc3)no2)cc1 | 0.3 | 37.2 | 72.2* | 0.6 | 27.9
COc1ccc(CCNC(=O)Cn2cccc2C(=O)c2ccccc2C)cc1OC | / | / | / | / | 7.8
COC(=O)CSc1nc(SCc2ccc(C)cc2)nc2c1CCCC2 | 0 | 97.4* | 95.3* | 0 | 11.1
COC(=O)c1ccc(Cl)cc1NC(=O)/C=C/c1ccc(C)o1 | / | / | / | / | 5.4
O=S(=O)(c1cc(Cl)ccc1Cl)N1CCNCC1 | 0.7 | -20.1 | 29.9 | 1.2 | 29.3
CC(C)(C)c1ccccc1OCC(=O)Nc1ncn[nH]1 | 0.6 | 21.3 | 42.2 | 0.8 | 13.2
C=CCn1c(NCc2ccc3c(c2)OCO3)nc2ccccc21 | 0.1 | 72.6* | 94.7* | 0.3 | 2.4
CCOC(=O)/C(CCC[N+](C)(CC)CC)=N\O | / | / | / | / | 14.1
Cc1nc2ccccc2c2oc(C(=O)Nc3ccc4c(c3)OCCO4)cc12 | 1 | 4.4 | -1.5 | 1 | 5.2
Cc1ccnc(SCCn2c(N3CCN(Cc4ccccc4)CC3)nc3c2c(=O)[nH]c(=O)n3C)n1 | 0.2 | 77.5* | 83.0* | 0.2 | 4.6
CCCC1C(C#N)=C(N)Oc2n[nH]c(C(C)(C)C)c21 (stereo not drawn) | 0.1 | 70.0* | 92.7* | 0.3 | 4.8
COc1ccc(/C=N/NC(=O)CCCOc2ccc(Cl)cc2Cl)cc1[N+](=O)[O-] | 0.1 | 70.4* | 85.6* | 0.3 | 3.5
O=C(Nc1ccc(Oc2ccc3c(c2)C(=O)N(c2ccc(O)cc2)C3=O)cc1)c1cccs1 | / | / | / | / | 30.4
CC1=C(C(=O)OCC(C)C)C(c2ccc(F)cc2)NC(=O)N1 (stereo not drawn) | 0.1 | 29.0 | 89.5* | 0.7 | 8.3
Cn1c(=O)cc(SCC(=O)Nc2ccccn2)c2ccccc21 | 1.3 | -154.4 | -25.3 | 2.5* | 5.8
CCN(C(=O)CCc1nc(-c2ccccc2F)no1)c1cc(OC)ccc1OC | 0.1 | 93.8* | 94.1* | 0.1 | 10.5
COc1ccc(CNC(=O)COc2ccc(S(=O)(=O)NC(C)C)cc2)cc1 | 0.3 | 86.3* | 67.9* | 0.1 | 4.0
COCCSc1ccccc1C(=O)Nc1ccncc1 | 0.1 | 83.8* | 92.0* | 0.2 | 22.6
CC(C)(C)C(=O)N1CCN(c2ccc([N+](=O)[O-])c(-n3nc(-c4ccccc4)c4ccccc4c3=O)c2)CC1 | / | / | / | / | 21.7
CCOC(=O)Nc1ccc2c(c1)OCO2 | 0.8 | 10.4 | 21.5 | 0.9 | 18.9
Cc1ccccc1NS(=O)(=O)c1ccc(F)cc1 | 0 | 63.5* | 95.7* | 0.4 | 15.2
CC(NC(=O)C(C(=O)c1cccc([N+](=O)[O-])c1)n1cc(Cl)ccc1=O)c1ccccc1 (stereo not drawn) | / | / | / | / | 18.5
Cc1cccc(NC(=O)CCN2CCOCC2)c1 | 1.1 | -37.0 | -7.7 | 1.4 | 8.5
CCOc1ccc(S(=O)(=O)N(CC(=O)Nc2cc(C)on2)Cc2ccccc2Cl)cc1 | 0.3 | 82.5* | 71.4* | 0.2 | 14.6
COc1ccc(S(=O)(=O)N2CCCN(S(=O)(=O)c3ccc(OC)cc3C)CC2)c(C)c1 | 0.8 | -108.8 | 22.6 | 2.1* | 4.5
SMILES | CYP2C19 activ | CYP2C9 inh | CYP2C19 inh | CYP2C9 activ | Measles CPE
COc1ccccc1C(=O)Nc1ccc(S(=O)(=O)Nc2cc(C)nc(C)n2)cc1 | 1 | 55.9* | 0.2 | 0.4 | 10.5
N#CC(C#N)=C(Nc1ccc(F)cc1)SCc1cccc(F)c1 | / | / | / | / | 7.8
NC(=O)NC(c1ccccc1)c1ccccc1F (stereo not drawn) | 0.3 | 6.1 | 72.1* | 0.9 | 9.3
CC(/C=N/NC(=O)c1nn(C)c(C)c1Br)=C\c1ccccc1 | / | / | / | / | 9.9
C=CCn1c(C)cc(C(=O)CSc2nnc(-c3cccc(S(=O)(=O)N(CC)CC)c3)o2)c1C | 0.1 | 89.3* | 86.8* | 0.1 | 15.7
CCOC(=O)Nc1ccc(OC)cc1S(=O)(=O)N1CCCCC1 | 0.4 | -7.5 | 62.8* | 1.1 | 4.2
O=C(O)c1cccc(NC(=O)c2ccc3c(c2)C(=O)N(CC2CCCO2)C3=O)c1 (stereo not drawn) | 0.2 | 73.4* | 77.4* | 0.3 | 12.6
C=CCn1c(SCC(=O)Nc2cc(C)on2)nc2sc3c(c2c1=O)CCCC3 | 1.2 | -13.7 | -15.1 | 1.1 | 10.6
CC(C)(C)NC(=O)C(=O)N/N=C/c1cccs1 | 0.9 | 32.8 | 10.3 | 0.7 | 6.8
O=C(CN(Cc1ccco1)C(=O)CCC(=O)Nc1ccccn1)NCCc1ccccc1 | 0.3 | 57.9* | 68.7* | 0.4 | 14.9
CCCCNC(=O)c1ccc(CS(=O)(=O)c2ccc(OC)cc2)o1 | 0.9 | -1.0 | 10.7 | 1 | 11.2
Cc1ccccc1OCC(=O)NNC(=O)c1ccc(-c2ccccc2)cc1 | 0.8 | -23.8 | 15.8 | 1.2 | 11.7
Cc1ccc(S(=O)(=O)N2CCN(C(=O)c3c(C)nn(-c4ccccc4)c3Cl)CC2)cc1 | 0.8 | 50.1* | 16.7 | 0.5 | 26.9
O=S(=O)(Cc1ccccc1Cl)N1CCN(Cc2ccc3c(c2)OCO3)CC1 | 0.1 | -7.6 | 93.6* | 1.1 | 26.5
COc1ccc(/C(O)=C2/C(=O)C(=O)N(CCCN(C)C)C2c2ccccc2)cc1Cl (stereo not drawn) | 1.1 | 1.3 | -12.3 | 1 | 26.0
COc1ccc(OC)c(C2=NOC(C(=O)NCc3ccco3)C2)c1 (stereo not drawn) | 0.8 | -213.1 | 18.3 | 3.1* | 7.2
CCOC(=O)COC(=O)c1ccc(O)cc1 | 0.9 | -47.0 | 7.3 | 1.5 | 4.7
O=C(NCCc1c[nH]c2ccc(Cl)cc12)c1cccnc1 | 0.1 | 86.8* | 90.9* | 0.1 | 9.2
Cc1c(C(=O)Nc2ccccn2)oc2ccccc12 | 0.7 | 30.5 | 34.0 | 0.7 | 3.6
O=c1cc(-c2ccccc2)nc(SCc2ccc(Cl)cc2)[nH]1 | 0.5 | 24.7 | 53.9* | 0.8 | 1.2
Cc1cc(C)c(S(=O)(=O)/N=C2\C=CC(=O)C(Cl)=C2)c(C)c1 | 0.5 | 16.4 | 50.9* | 0.8 | 22.4
CCCC(C(=O)Nc1nccs1)c1ccccc1 (stereo not drawn) | 0.5 | 48.3 | 54.2* | 0.5 | 16.9
COc1ccc(N2CCN(C(=O)CSc3ncnc4c3cnn4-c3ccccc3C)CC2)cc1 | 1 | 1.5 | -2.4 | 1 | 11.5
CC1(C)Cc2c(c(N3CCOCC3)nc3snc(NC(=O)c4ccccc4)c23)CO1 | 0.9 | 88.1* | 6.0 | 0.1 | 6.4
COC(=O)c1cc(OC)c(OC)cc1NC(=S)N1CCN(c2ccccc2)CC1 | 0 | 53.8* | 99.9* | 0.5 | 19.9
SMILES | CYP2C19 activ | CYP2C9 inh | CYP2C19 inh | CYP2C9 activ | Measles CPE
CCOC(=O)C(NC(=O)c1ccc(Cl)cc1Cl)(Nc1ccc(C)cc1)C(F)(F)F (stereo not drawn) | 0.1 | 14.7 | 91.0* | 0.9 | 2.5
CCC(=O)Nc1ccccc1Oc1ccccc1 | 0.5 | 33.5 | 49.1 | 0.7 | 6.9
CC(C)(C)NC(=O)COC(=O)c1nsc(Cl)c1Cl | / | / | / | / | 15.8
CC1CCCC(C)N1C(=O)COC(=O)C(Cc1ccccc1)NC(=O)c1cccs1 (stereo not drawn) | / | / | / | / | 3.5
O=C(Cc1cccs1)Nc1ccc(Cl)cc1 | 0.1 | 64.0* | 94.4* | 0.4 | 6.6
COC(=O)Nc1ccc2c(c1)OCO2 | / | / | / | / | 15.2
